# Calls of active or inactive are those of the source.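 The calls were made as follows: active = inhibition above 20% together with a positive visual image hit; inconclusive = visual image hit but inhibition not above 20%; inactive = no visual image hit.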
# Experiment: inhibitors of TNFa-induced NFkB p65 translocation, primary screen, imaging, HUVEC, MLSMR starter and 10KST1 sets (AID 438);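 also: compound added about 3h40 before a 20 min TNFalpha stimulation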;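 as to inhibition: signal is the nuclear over cytoplasmic p65 intensity ratio per well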
# Conditions: HUVEC TNFa-induced p65 nuclear translocation; cell count: measured here: nuclei count (cytotoxicity indicator), at 2.08 µM; inhibition: at 2 µM, stronger effect = higher value, 0% TNFa-plus-vehicle, 100% no-TNFa wells
Compound,cell count,inhibition
Cc1noc(C)c1C(=O)OCC(=O)Nc1ccccc1C(=O)NC(C)c1ccccc1 (centres undefined),503,4.7% (inactive)
CCc1c(C)nc(N2CCN(Cc3ccccc3)CC2)[nH]c1=O,623,-17.8% (inactive)
CCOc1ccc(CCNC(=O)CCc2nc(-c3ccc(OC)cc3)no2)cc1OCC,322,-3.5% (inactive)
O=C(O)CCCNS(=O)(=O)c1ccc(NCc2ccccc2)c(C(=O)O)c1,687,6.7% (inactive)
CN1CCN(C(=O)c2ccccc2N(Cc2ccccc2)S(C)(=O)=O)CC1,359,4% (inactive)
Cc1nc(=S)n(-c2ccccc2)[nH]1,638,-5% (inactive)
Cc1ccc(S(=O)(=O)Cc2ccc(C(=O)NCCCN3CCN(C)CC3)o2)cc1,597,2.3% (inactive)
COc1cccc(-n2c(C)nc3c(cnn3-c3ccc(Cl)cc3)c2=O)c1,238,-6.4% (inactive)
CC1(C)CC(=O)C(C=NCCc2ccc(S(N)(=O)=O)cc2)=C(O)C1,601,-6.1% (inactive)
Cc1oc(-c2ccccc2)cc1C(N)=O,248,0% (inactive)
O=C(Nc1ccc(N2CCOCC2)c(F)c1)c1ccncc1,262,-3.2% (inactive)
COCn1c(COc2ccccc2)nc2ccccc21,478,9.6% (inactive)
COc1ccc(OC)c(C2=NOC(C(=O)NCCN3CCOCC3)C2)c1 (centres undefined),715,-22.4% (inactive)
Cc1cc(C(=O)Nc2cc(C)n(Cc3ccc(Cl)cc3)n2)no1,240,9.5% (inactive)
Cc1cc(C(=O)CSCc2nnc3n(CCC(C)C)c(=O)c4ccccc4n23)c(C)n1C,284,-11.2% (inactive)
COc1ccc(-c2[nH]nc3c2C(c2ccccc2OC(=O)N2CCOCC2)C(C#N)=C(N)O3)cc1 (centres undefined),663,-15.1% (inactive)
COC(=O)c1ccccc1NC(=O)Nc1cc(C)cc(C)n1,205,0.9% (inactive)
CCOC(=O)C1CCCN(Cc2nc(N)nc(Nc3ccccc3)n2)C1 (centres undefined),741,-4.7% (inactive)
COCC(=O)Nc1sc2c(c1C(=O)OC)C(C(=O)OC)CC2 (centres undefined),403,-3.4% (inactive)
Cc1ccnc(NC(=O)CCC(=O)N(CC(=O)NC2CCCCC2)c2cccc(C)c2C)c1,426,4.4% (inactive)
Cc1ccc(NC(=O)C2CCCN2C(=O)Oc2ccccc2)cc1 (centres undefined),344,6% (inactive)
c1ccc2[nH]c(CSc3nnc(-c4ccncc4)o3)nc2c1,388,-5% (inactive)
Cc1ccc(-c2c3c(=O)n(C)c(=O)n(C)c3cn2CCCN2CCOCC2)cc1,761,4.5% (inactive)
CCOc1ccc(NC(=O)CN(C)S(=O)(=O)c2cccs2)cc1,650,-12% (inactive)
CCn1ncc(C2=NOC(C(=O)NCc3ccc(Cl)cc3)C2)c1C (centres undefined),576,13.4% (inactive)
CCOC(=O)C1CCCN(C(=O)c2ccc(CS(=O)(=O)Cc3ccccc3C)o2)C1 (centres undefined),419,10.9% (inactive)
CC(C)C(=O)Nc1nnc(CCc2nnc(NC(=O)C(C)C)s2)s1,793,-10.1% (inactive)

# Reference: PubChem BioAssay
